The text below walks through data of PubChem BioAssay AID624330 (Southern Research Specialized Biocontainment Screening …, 2012).

Screen size: about 340,000 compounds; about 2,100 (0.62%) were called active. These entries were drawn from the full list. Entries with a potency or affinity are not part of this list. Values without a mark were called inactive.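 How the source made its calls: active means first-screen hits whose inhibition reached a set limit at any dose in the follow-up dose series; inconclusive means inhibition above the set first-screen limit but never retested; inactive means the rest.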

The target in this assay is Rac GTPase-activating protein 1 (Homo sapiens) (UniProt Q9H0H5). Put plainly: MgcRacGAP GTPase-activating activity inhibitors, confirmation, biochemical, ADP Hunter fluorescence, primary and confirmatory (AID 624330).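 Further: fluorescence reports GDP produced by GAP-driven GTP hydrolysis.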 Particulars: MgcRacGAP-stimulated Rac1 GTP hydrolysis, at 30 µM, stronger effect = higher value, GST-tagged Rac1 F28L mutant substrate.
Sequence of Rac GTPase-activating protein 1 (Homo sapiens) (Q9H0H5 whole entry, looked up): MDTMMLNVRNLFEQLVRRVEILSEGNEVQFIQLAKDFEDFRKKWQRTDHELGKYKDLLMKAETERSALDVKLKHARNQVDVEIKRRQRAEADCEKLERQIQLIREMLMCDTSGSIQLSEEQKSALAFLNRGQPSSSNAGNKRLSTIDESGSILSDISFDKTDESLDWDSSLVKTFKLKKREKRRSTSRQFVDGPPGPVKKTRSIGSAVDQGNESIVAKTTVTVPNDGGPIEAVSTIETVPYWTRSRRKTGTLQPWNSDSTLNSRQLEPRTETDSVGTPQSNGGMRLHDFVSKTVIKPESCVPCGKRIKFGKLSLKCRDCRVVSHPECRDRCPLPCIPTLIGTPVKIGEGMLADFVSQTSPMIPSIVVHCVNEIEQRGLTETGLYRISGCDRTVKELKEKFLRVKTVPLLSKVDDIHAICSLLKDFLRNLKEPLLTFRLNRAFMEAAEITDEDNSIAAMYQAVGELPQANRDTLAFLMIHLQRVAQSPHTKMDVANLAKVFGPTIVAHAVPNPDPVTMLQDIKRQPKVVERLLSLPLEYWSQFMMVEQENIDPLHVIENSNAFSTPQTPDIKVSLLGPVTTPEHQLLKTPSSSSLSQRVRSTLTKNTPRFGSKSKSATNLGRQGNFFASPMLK
The term inhibition denotes the change of the read-out against control, counted positive when it falls. Consider `CCn1c(CNC(=O)c2ccco2)nnc1SCC(=O)c1ccccc1`, for which the inhibition was 13.1%.

As to `CCN(CC)S(=O)(=O)c1cccc(NC(=O)C(=O)c2c(-c3ccccc3)cc3ccccn23)c1`, the inhibition is 9%. `O=C(/C=C/c1ccc(Cl)cc1)N1CCN(Cc2ccccc2)CC1`: the inhibition was 10.8%.

`CC(Oc1ccc(Br)cc1)C(=O)Nc1ccc(S(=O)(=O)Nc2nccs2)cc1` (configuration not stated): the inhibition was 3.41%. The same measure for `COc1ccc(/C=N/NC(=O)c2cc[n+]([O-])cc2)cc1OC`: 1.48%; for `COc1cc(C=NCc2ccccc2)ccc1O`: 15.5%.

Take `COc1ccc(/C=N/NC(=O)c2cc[n+]([O-])cc2)cc1`: the inhibition is 2.43%.

Consider `Cn1c(N/N=C\c2cccc(O)c2)cc(=O)n(C)c1=O`, for which the inhibition was 11.6%. Regarding `COc1ccc(NS(=O)(=O)c2cccc(C(=O)NN=Cc3ccc(OC)c(O)c3)c2)cc1`, the inhibition is 22.5%. The same measure for `COc1ccc(/C=N/Nc2cc(=O)n(C)c(=O)n2C)cc1OC`: 1.57%; for `COc1cc(/C=N/Nc2ccccc2)ccc1O`: 13%.

For the compound `COc1ccc(NS(=O)(=O)c2cccc(C(=O)N/N=C/c3ccc(O)cc3)c2)cc1`, the inhibition was 16.4%.

Take `Cc1ccc(C(=O)N2CCN(S(=O)(=O)c3ccc(C)c([N+](=O)[O-])c3)C2)cc1`: the inhibition is 6.42%.

For `O=S(=O)(c1ccc(-c2csc(=Nc3ccccc3)n2CCCN2CCOCC2)cc1)N1CCOCC1`, the inhibition is 3.34%. As to `CCCCCCCNC(=O)C1(CC2CC(c3ccc(Cl)cc3)=NO2)CCN(C(=O)Cc2ccc(F)cc2)CC1` (configuration not stated), the inhibition is 4.28%. In the case of `Fc1ccc(CN2CCCN(Cc3nc(-c4ccc5c(c4)OCO5)no3)CC2)cc1` it was 7.98%. Take `CCCC(=O)Nc1ccc(C(=O)COC(=O)C2CC2)cc1`: the inhibition was 6.42%. As for `Cc1cc(C)c(C(=O)N2CCCC(CNC(=O)C3(c4ccc(Cl)cc4)CC3)C2)c(=O)[nH]1` (configuration not stated), the inhibition is 6.3%.

For `CNC(=O)c1ccc(CN(C)C(=O)c2cccc(S(=O)(=O)N3CCc4ccccc4C3)c2)cc1`, the inhibition is 15.5%. Consider `COc1ccc2[nH]c(C(=O)N/N=C/c3ccc(OC)c(O)c3)cc2c1`, for which the inhibition was 26.2%. Consider `COc1ccc(/C=N/NC(=O)c2cc3cc(OC)c(OC)cc3[nH]2)cc1`, for which the inhibition is 10.7%. In the case of `O=C(N/N=C/c1ccncc1)c1ccc(-n2cccc2)cc1` it was -9.21%; in that of `COc1ccc(/C=N\NC(=O)c2cc(O)c(O)c(O)c2)cc1CN1CCN(c2ccc(F)cc2)CC1`, -36.7%; in that of `COc1ccc(/C=N/NC(=O)c2ccc(C)cc2)cc1CN1CCN(c2ccc(F)cc2)CC1`, 11.1%. The same measure for `O=C(N/N=C/c1ccc(F)cc1)c1cc[n+]([O-])cc1`: 2.39%; for `COc1cc(/C=N/NC(=O)c2cc[n+]([O-])cc2)cc(OC)c1OC`: 7.29%; for `COc1cc(C(=O)N/N=C/c2ccc3c(c2)c2ccccc2n3C)ccc1O`: 22.2%.
